# From the supplement of paper PMC6555819
# Columns and labels:
# Experiment in all cases: PBM binding z-score (relative to random genomic background probes); higher = stronger binding; sequences stand for … in GC…GCGATTGACAGCGTAGAATGAAGG
# [1] = test system: FXR:RXRa (NR concentration 270 nM, RXRa partner concentration 90 nM)
# Procedure, shortened: (§1)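 Regression normalization was applied to scanned fluorescence from custom Agilent 4×180K protein-binding microarrays. Before scanning, arrays were incubated 1 h with ligand-free nuclear receptor dimers, and binding was detected with antibodies against each partner (one per run). Binding z-scores use the random background probes as reference.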
# [2] = test system: LXRa:RXRa (NR concentration 270 nM, RXRa partner concentration 90 nM)
# Procedure, shortened: as §1
# [3] = test system: LXRa homodimer (NR concentration 270 nM)
# Procedure, shortened: as §1
# [4] = test system: LXRb:RXRa (NR concentration 270 nM, RXRa partner concentration 90 nM)
# Procedure, shortened: as §1
# [5] = test system: LXRb homodimer (NR concentration 270 nM)
# Procedure, shortened: as §1
# [6] = test system: PPARa:RXRa (NR concentration 270 nM, RXRa partner concentration 90 nM)
# Procedure, shortened: as §1
# [7] = test system: PPARg:RXRa (NR concentration 180 nM, RXRa partner concentration 90 nM)
# Procedure, shortened: as §1
# [8] = test system: PPARg:RXRa 270nM:90nM, anti-RXR (NR concentration 270 nM, RXRa partner concentration 90 nM)
# Procedure, shortened: as §1
# [9] = test system: PPARg:RXRa 30nM:10nM, anti-RXR (NR concentration 30 nM, RXRa partner concentration 10 nM)
# Procedure, shortened: as §1
# [10] = test system: PPARg:RXRa 90nM:30nM, anti-RXR (NR concentration 90 nM, RXRa partner concentration 30 nM)
# Procedure, shortened: as §1
# [11] = test system: PPARg:RXRa DBDmut IVT, anti-RXR (DBD mutation: RXRa K156A/R161A, NR concentration 270 nM, RXRa partner concentration 90 nM)
# Procedure, shortened: as §1
# [12] = test system: PPARg:RXRa IVT, anti-PPARg (NR concentration 270 nM, RXRa partner concentration 90 nM)
# Procedure, shortened: as §1
# [13] = test system: PPARg DBDmut:RXRa IVT, anti-PPARg (DBD mutation: PPARg1 K132A/R137A, NR concentration 270 nM, RXRa partner concentration 90 nM)
# Procedure, shortened: as §1
# [14] = test system: PPARg DBDmut IVT, anti-PPARg (DBD mutation: PPARg1 K132A/R137A, NR concentration 270 nM)
# Procedure, shortened: as §1
# [15] = test system: PPARg homodimer (NR concentration 180 nM)
# Procedure, shortened: as §1
# [16] = test system: PXR:RXRa (NR concentration 270 nM, RXRa partner concentration 90 nM)
# Procedure, shortened: as §1
# [17] = test system: PXR homodimer (NR concentration 270 nM)
# Procedure, shortened: as §1
# [18] = test system: RARa:RXR (NR concentration 270 nM, RXRa partner concentration 90 nM)
# Procedure, shortened: as §1
# [19] = test system: RARa homodimer (NR concentration 270 nM)
# Procedure, shortened: as §1
# [20] = test system: RARb:RXRa (NR concentration 270 nM, RXRa partner concentration 90 nM)
# Procedure, shortened: as §1
Sequence,PBM binding z-score [1],PBM binding z-score [2],PBM binding z-score [3],PBM binding z-score [4],PBM binding z-score [5],PBM binding z-score [6],PBM binding z-score [7],PBM binding z-score [8],PBM binding z-score [9],PBM binding z-score [10],PBM binding z-score [11],PBM binding z-score [12],PBM binding z-score [13],PBM binding z-score [14],PBM binding z-score [15],PBM binding z-score [16],PBM binding z-score [17],PBM binding z-score [18],PBM binding z-score [19],PBM binding z-score [20]
TAGCCTAGGTCATTGGGCCAGTGTAGTACGCATC,4.3,3.42,0.864,2.46,0.102,3.86,3.6,3.76,0.587,2.41,2.97,4.15,1.07,-0.249,0.874,1.41,-0.395,2.15,-0.103,3.69
TCATATAGGTAAAAGCTAGGTGAAAGTCCGATCT,0.543,0.688,-0.0379,0.557,-0.187,1.69,1,2.74,4,3.37,3.84,2.83,1.06,1.08,0.659,0.255,0.0441,1.01,0.436,0.407
ACAGACAGGTGAGTGAAGGTTACTCAGCTGGACG,0.506,0.708,-0.297,-0.125,-0.739,0.764,0.848,0.505,-0.0853,0.0538,0.352,1.16,0.332,0.037,0.138,0.646,-0.03,0.952,0.201,1.15
ATCTCTAGGTAAAGATAGTTCAGTGTATGCAAAT,0.705,4.16,0.797,0.893,0.581,1.05,0.827,0.452,0.59,0.44,1.71,1.89,0.591,1.15,1.3,1.32,0.866,1.11,0.968,0.53
CCTATTAGTTGACCATAAGGGCAAGCGAAGCTCG,0.766,0.114,0.254,0.218,0.573,0.369,0.36,0.458,-0.0041,0.237,0.132,0.158,-0.0196,0.32,1.47,0.536,0.56,0.913,1.9,1.65
CGTCCAAGGTCGAGGTCAGTGAAAGAGACTCGAA,4.56,3.15,0.186,2.74,-0.695,4.31,2.53,3.25,0.231,1.81,1.1,2.35,-1.04,-1.22,1.43,3.59,0.491,3.61,-0.0434,4.39
AGAATGAGGTTATACGTAGATCAGGTAAGAAAGT,2.3,2.13,0.183,1.72,-0.0403,3.17,2.14,2.25,0.708,1.53,4.3,2.28,1.26,0.947,0.811,1.23,0.571,2,0.262,1.52
ATATGTAGATTAGCTGGGGTCATTCAGACTAGGC,3.43,3.51,1.55,4.27,1.51,4.33,1.45,2.53,0.88,1.9,1.08,1.54,1.36,1.4,1.47,5.46,2.56,5.47,1.07,2.59
GCGACTGGGGCAAAGCAGGTTACAATAAGGTTGG,0.383,0.245,-0.467,0.623,-0.699,1.6,1.48,1.49,0.224,0.898,4.73,3.71,-0.466,-0.774,0.387,0.661,-0.376,0.904,-0.625,1.06
TTCCCAAGGTGAGCTGAGGTCGTTGATCCAACTC,3.13,1.59,-0.148,0.959,-1.02,1.55,-0.346,0.767,-0.184,0.534,0.471,1.12,-1.17,-1.13,0.0355,4.98,0.698,2,-0.927,1.75
TCCTATAGGTAAAAGGTGAAAGTCGGTGTGGTAA,2.04,1.54,-0.461,1.82,-0.544,4.65,7.68,7.41,7.38,8.23,3.53,3.95,0.0451,0.327,1.1,1.66,0.259,2.87,0.703,1.85
CCTAACGGGTCACTGACAGGTTATAGCATTTGGA,4.16,3.46,0.268,2.65,-0.0444,4.42,3.07,3.01,0.84,1.88,2.22,2.71,-0.265,-0.262,2.61,3.02,0.336,4.05,1.31,3.48
CCAGACAGGTGAGAAGGTAACTCGGCCTCGATTA,-0.0113,0.14,-0.0117,-0.138,-0.518,0.585,0.364,0.533,-0.307,0.171,1.02,0.832,-0.526,-1.05,0.472,-0.382,-0.139,-0.0873,0.15,0.513
CATCGGAGGACAACAGGAGGTCAGAGCTGCCAGA,1.42,2.43,2.12,1.91,-0.192,2.39,0.842,0.724,-0.516,0.267,0.575,1.3,-0.47,-0.762,1.51,2.23,0.834,2.69,0.396,3.08
TGAATGAGGTAATAAGATCAGGGAACGTTGCAAA,-0.101,-0.238,-0.404,-0.279,-0.0513,0.529,0.563,0.725,0.309,0.427,0.356,1.03,0.129,-0.853,-0.59,-0.275,-0.242,-0.0415,-0.474,-0.231
